Assay outcomes as filed in PubChem.
HP1b chromo inh = HTS for Inhibitors of HP1-beta Chromodomain Interactions with Methylated Histone Tails; AlphaScreen HP1-beta / biotin-H3K9me3 peptide binding; Potency, µM (titrated, usually from 114 µM), inactives show at the top dose activity change, negative = inhibition, hits mostly inhibitors; actives 0.56% (n = 390,000); AID 540317, 2011; also: nearly all actives have a fitted effect of over 70% in size
Target sequence (P83916 whole entry, looked up): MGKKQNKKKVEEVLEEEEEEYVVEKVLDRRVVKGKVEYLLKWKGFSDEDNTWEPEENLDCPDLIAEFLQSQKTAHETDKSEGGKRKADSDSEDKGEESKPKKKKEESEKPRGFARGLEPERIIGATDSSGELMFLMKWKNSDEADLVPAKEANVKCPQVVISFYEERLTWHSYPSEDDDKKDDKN
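AlphaScreen: HP1-beta (50 nM) preformed 30 min with biotin-H3(1-18)K9me3 peptide (50 nM) in PBS pH 7.4, 0.01% Tween-20. Compound added for 30 min at RT, then streptavidin donor/nickel chelate acceptor beads (10 ug/mL) for 30 min.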
L3MBTL1 inh = qHTS Assay for the Inhibitors of L3MBTL1. AID 485360, 2010. Lethal(3)malignant brain tumor-like protein 1 (Homo sapiens), Q9Y468. Potency, µM (doses to about 57.1 µM), for inactives: at the top dose activity, negative = inhibition, usual class: inhibitors. AlphaScreen L3MBTL1–H3K9me1 peptide binding. actives 0.66% (n = 230,000); also: % is scaled to controls: 0 for no effect and ±100 for the full control effect; nearly all actives have a fitted effect of over 60% in size
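First, the protein-peptide complex forms for 30 min at room temperature (L3MBTL1 50 nM, biotinylated H3K9me1 peptide 75 nM). Next, compounds are pin-transferred and incubated 30 min. Finally, AlphaScreen beads are added and read after 30 min.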
JMJD2A Tudor = qHTS Assay for Inhibitors of JMJD2A-Tudor Domain; Potency, µM (titrated, usually from 114 µM), for inactives: top-dose activity change, negative = inhibition, actives largely listed as inhibitors; AlphaScreen JMJD2A-Tudor / H3K4me3 peptide binding; actives 4.4% (n = 390,000); AID 504339, 2011; Lysine-specific demethylase 4A (Homo sapiens), O75164; also: % is scaled to controls: 0 for no effect and ±100 for the full control effect; nearly all actives have a fitted effect of over 50% in size
G9a inh = qHTS Assay for Inhibitors of Histone Lysine Methyltransferase G9a | Histone-lysine N-methyltransferase EHMT2 (Homo sapiens), Q96KQ7 | Potency, µM (doses to about 102 µM), without a hit: at the top dose activity, negative = inhibition, hits mostly inhibitors | actives 8.8% (n = 350,000) | AID 504332, 2011 | G9a H3K9 monomethylation, AlphaScreen, 2 h; also: % is scaled to controls: 0 for no effect and ±100 for the full control effect; nearly all actives have a fitted effect of over 75% in size
Target sequence (Q96KQ7 913-1193 limits assumed): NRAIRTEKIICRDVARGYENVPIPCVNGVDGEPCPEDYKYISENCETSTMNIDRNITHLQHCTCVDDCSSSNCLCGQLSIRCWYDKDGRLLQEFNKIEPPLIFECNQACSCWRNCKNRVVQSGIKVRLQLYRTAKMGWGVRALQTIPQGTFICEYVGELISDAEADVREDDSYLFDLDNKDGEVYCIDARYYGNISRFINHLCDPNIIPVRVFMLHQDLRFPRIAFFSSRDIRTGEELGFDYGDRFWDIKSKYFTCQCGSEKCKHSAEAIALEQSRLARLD
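Compounds were preincubated with 20 nM G9a for 15 min, after which biotinylated H3K9 peptide (500 nM) and SAM (20 uM) started a 2 h room-temperature reaction. Monomethylated product was quantified by antibody-based AlphaScreen chemiluminescence.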
BAZ2B block = qHTS Assay for Inhibitors of BAZ2B; Bromodomain adjacent to zinc finger domain protein 2B (Homo sapiens), Q9UIF8; AlphaScreen BAZ2B-H3K14Ac peptide displacement; Potency, µM (doses to about 114 µM), without a hit: at the highest dose activity change, negative = inhibition, actives largely listed as inhibitors; actives 4.4% (n = 360,000); AID 504333, 2011; also: % is scaled to controls: 0 for no effect and ±100 for the full control effect; nearly all actives have a fitted effect of over 60% in size
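AlphaScreen displacement of biotin-H3(5-23)K14Ac peptide (50 nM final) from BAZ2B (50 nM final) in PBS pH 7.4, 0.01% Tween-20; complex preformed 30 min RT, then compounds (top 110 uM) 30 min RT, beads 20 min dark.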
Sfp PPTase inh = qHTS Assay for Inhibitors of Bacillus subtilis Sfp phosphopantetheinyl transferase (PPTase). Biochemical Sfp PPTase activity, qHTS. 4'-phosphopantetheinyl transferase ffp (Bacillus subtilis), Q9F4F7. AID 1490, 2009. actives 3.5% (n = 310,000). Potency, µM, inactives show largest response in the series, negative = inhibition, hits mostly inhibitors;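 also: the enzyme is Sfp with the accession as filed and its product quenches rhodamine fluorescence; 0% = enzyme reaction without inhibitor and -100% = no enzyme wells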
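Buffer: 50 mM Hepes-Na pH 7.6, 10 mM MgCl2, 0.01% Nonidet P-40, 0.01% BSA. Enzyme 15 nM, pre-exposed to compound 15 min; substrates then added and fluorescence change tracked over 30 min.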
* = called active by the depositor; ? = inconclusive; · = not tested or not shown; ! = repeats disagree; [ ] = dose if it differs, or a comment. Sampled rows, rich in hits. Any-hit rate of the full collection: about 12%. Calls follow the shape of the dose curve; as a rule, active = well fitted curve in the direction sought with a large enough effect; inconclusive = small, poorly fitted or top-dose-only effect, or another doubt; inactive = no such curve, though single readings can be large; an effect the other way counts as inactive or inconclusive. Potency is read from the fitted curve at half-maximal effect.

SMILES | HP1b chromo inh | L3MBTL1 inh | JMJD2A Tudor | G9a inh | BAZ2B block | Sfp PPTase inh
Clc1ccc(SCc2cn3ccsc3n2)cc1 | 64% | -6% | -12% | -9% | -13% | -4%
CC(=O)N1CCC(N(Cc2ccc(C)o2)C(=O)Nc2ccccc2F)CC1 | 28% | · | -2% | -3%[59 µM] | -4% | ·
CCCCc1ccc(NS(=O)(=O)c2cc3c4c(c2)CC(=O)N4CCC3)cc1 | 7% | · | -31% | -29%[59 µM] | -10% | ·
O=C(N/N=C/c1ccoc1)c1ccccc1 | 2% | · | -26% | -44% | 56µM* | 0%
Cc1ccc(-c2c[n+](CC(=O)c3ccc(Br)cc3)c3n2CCCCC3)cc1 | 22% | · | -30% | 45µM* | ? | ?
CCOC(=O)c1cc(-c2ccc(OC)c(S(=O)(=O)N3CCN(c4ccccc4)CC3)c2)on1 | 7% | · | -26% | -32%[59 µM] | -14% | ·
COc1ccc(CN2C(=O)c3cccnc3C2=O)cc1S(=O)(=O)N1CCCCC1 | 9%[57 µM] | · | -15% | -29% | ? | 10%
CC[C@H](C)C(N)C(=O)O (some centres undefined) | · | · | · | · | · | 3%
Cc1c(NC(=O)CN2CC(C)OC(C)C2)c(=O)n(-c2ccccc2)n1C (centres undefined) | 56µM*! | -2% | 11µM*! | 16µM* | 20µM* | ?
COc1cc(NC(=S)NC(=O)c2ccccc2F)ccc1NC(=O)c1ccco1 | ? | -2% | ? | 7.9µM* | 1% | -51%
CN(C)S(=O)(=O)c1cc(NC(=O)c2cc(=O)c3ccccc3o2)ccc1Cl | 7% | · | -29% | ? | -18% | 32µM*
O=C(CCCl)Nc1nc2c(s1)CCc1ccccc1-2 | -14% | · | -32% | 50µM* | -29% | ?
CC(=O)Nc1ccc(S(=O)(=O)Nc2cccc(-c3csc(C)n3)c2)cc1 | 39% | 1% | -5% | 9%[0.501 µM] | -6% | -1%
CCC(=O)N1CCc2cc(CNS(=O)(=O)c3ccc(C(C)C)cc3)ccc21 | 46% | · | -11% | -1%[59 µM] | -3% | ·
O=C(CC(=O)c1ccccc1O)c1ccc(F)cc1 | 29% | · | -20% | 2% | ? | -16%
c1ccc(Nc2cc(Nc3ccccc3)[nH]n2)cc1 | -26% | -7% | ? | ? | 45µM* | -13%
COc1ccccc1CNC(=O)CNCCc1ccc(OC)c(OC)c1 | ? | -3% | 22µM* | · | 50µM* | -9%
CCN1C(=O)c2ccccc2S(=O)c2ccc(C(=O)N3CCN(c4ccc(F)cc4)CC3)cc21 (centres undefined) | 20% | · | -26% | 12%[59 µM] | 5% | ·
CN(C)c1cc[n+](/C(C(=S)Nc2ccc(SC(F)F)cc2)=C(/[O-])c2ccccc2)cc1 | 8% | 2% | ? | ? | · | ?
CCCOC(=O)CSC1=C(C#N)C(c2ccccc2OCC)C(C#N)C(=O)N1 (centres undefined) | ? | -10% | -31% | ? | 50µM* | -3%
CCN(CC)c1nc(-c2nn[nH]n2)nc(N(CC)CC)n1 | 23% | -2% | 89µM* | ? | 4% | 15%
Cc1ccc(NC(=O)CN2C(=O)S/C(=C\c3cc(C)n(-c4ccc(C(=O)O)cc4)c3C)C2=O)cc1 | 2% | -18% | ? | · | 50µM* | 8%
COc1cccc(C2C(C(N)=O)=C(C)Nc3ncnn32)c1 (centres undefined) | 33% | · | 4% | 4%[59 µM] | -1% | ·
Cc1cccc(C2c3[nH]c4ccccc4c3CCN2C(=O)Cc2nc(-c3ccccc3)n[nH]2)n1 (centres undefined) | -3% | -6% | ? | ? | -37% | 16%
CCOC(=O)C1=C[C@]2(CC)CCCN3CCc4c(n1c1ccccc41)[C@@H]32 | 26% | -15% | -34% | 22µM*! | ? | -26%
SMILES | HP1b chromo inh | L3MBTL1 inh | JMJD2A Tudor | G9a inh | BAZ2B block | Sfp PPTase inh
CN(C)c1ccc(NS(=O)(=O)c2ccc(Cl)cc2)cc1 | ? | -18% | 56µM* | 3.5µM* | 45µM* | -5%
Cc1ccc(CNc2ccc(N3CCOCC3)c(Cl)c2)cc1 | ? | -28% | ? | · | 40µM* | -17%
CCOC(=O)N1CCC(NC(=O)c2ccc3c(c2)N(Cc2ccc(F)cc2)C(=O)c2ccccc2S3(=O)=O)CC1 | 17% | · | -26% | -33%[59 µM] | -10% | ·
NC(=O)CC[C@@H]1NC(=O)[C@H](CO)NC(=O)c2cc([N+](=O)[O-])cc(I)c2NCC[C@@H](C(N)=O)NC(=O)[C@H](Cc2ccc(O)cc2)NC1=O | · | 14% | · | 7.9µM* | 56µM* | -21%
O=C(c1ccc(NC(=S)NCc2ccco2)cc1)N1CCOCC1 | 10% | -1% | -7% | 45µM* | -18% | 14%
COC(=O)c1ccc2c(=O)n(Cc3ccc4c(c3)OCO4)c(=S)[nH]c2c1 | 45% | · | -10% | 24% | -4% | -2%
[O-]/C(=C(\C(=S)Nc1cccc2ccccc12)[n+]1cccc(CO)c1)c1ccc(Cl)s1 | -26% | · | ? | 40µM* | 32µM* | -21%
CCOc1ccccc1NC(=O)c1c(NCc2sccc2C)sc2c1CCC(C)C2 (centres undefined) | -4% | · | -29% | -29%[59 µM] | -29% | ·
Cc1ccc(CN(C(=O)COc2ccc(Br)cc2)c2ccccn2)o1 | 42% | · | -8% | 10%[59 µM] | 1% | ·
CN(C)c1ccc(Sc2nnc(NC(=O)Nc3ccc(Cl)cc3Cl)s2)cc1 | 26% | 1% | -16% | 28µM* | -9% | 1%
Cc1ccc(C(=O)Nc2ccc(N3CCN(C(=O)c4ccco4)CC3)cc2)cc1 | -7% | -18% | 79µM* | 2% | -28% | 5%
COc1ccc2[nH]c3c(c2c1)CCN1C(=O)N([C@@H](C)C(=O)NCc2ccco2)C(=O)[C@]31C | 12% | -4% | -26% | 1% | 50µM* | 4%
COc1ccc(NC2C=CS(=O)(=O)C2)cc1 (centres undefined) | 45% | · | -16% | 6%[59 µM] | -3% | 2%
CCCCN(C(=O)CSc1nnc(-c2ccc(Cl)cc2)o1)c1c(N)n(CC(C)C)c(=O)[nH]c1=O | 6% | 36% | -12% | 1µM* | 0% | ·
Cc1ccc(NS(=O)(=O)c2cc3c(cc2/C=C/c2ccccc2)NC(=O)CO3)cc1C | · | · | -9% | · | · | ·
O=C(c1ccco1)N1CCC2(CCCN(c3cccc(-c4ccccc4)c3)C2)CC1 | · | · | · | 7%[12.7 µM] | · | -22%
O=C(O)CCc1cc(I)c(O)c(I)c1 | · | · | · | ? | · | 4%
